Laboratory results reported in the supplement of paper PMC11732987, “Enantioselective OTUD7B fragment discovery through chemoproteomics screening and high-throughput optimisation” (Communications Chemistry, 2025).
Values without a mark were called inactive.

Assays:
Assay in all cases: log2 ratio of Biotin-Ahx-Ub-VS probe labelling (fragment/DMSO); higher = less target engagement (more negative = stronger competition), active = hit call of the paper (q ≤ 0.05, log2 ratio ≤ -1)
Conditions in all cases: compound concentration: 200 uM; treatment time: 3 h
[1] = target: USP9X (UniProt Q93008)
Summary of the method: (§1)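 HEK293T lysate (495 µg per sample, in Tris/CHAPS/IGEPAL buffer with protease inhibitors) was treated in triplicate with fragment at 200 µM or with DMSO for 3 h. It was then treated with Biotin-Ahx-Ub-VS (0.5 µM final) for 1 h. Labelled DUBs were NeutrAvidin-enriched, digested with LysC and trypsin, and run by diaPASEF LC-MS/MS. Spectronaut label-free quantities were global-median-normalised. Values are average log2 ratios fragment/DMSO by unpaired t-test, using proteins with ≥2 unique peptides.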

[2] = target: UniProt O00487
Summary of the method: as §1

[3] = target: UniProt O00507
Summary of the method: as §1

[4] = target: UniProt P51784
Summary of the method: as §1

[5] = target: T1, UniProt Q5T2D3
T1 sequence (whole entry): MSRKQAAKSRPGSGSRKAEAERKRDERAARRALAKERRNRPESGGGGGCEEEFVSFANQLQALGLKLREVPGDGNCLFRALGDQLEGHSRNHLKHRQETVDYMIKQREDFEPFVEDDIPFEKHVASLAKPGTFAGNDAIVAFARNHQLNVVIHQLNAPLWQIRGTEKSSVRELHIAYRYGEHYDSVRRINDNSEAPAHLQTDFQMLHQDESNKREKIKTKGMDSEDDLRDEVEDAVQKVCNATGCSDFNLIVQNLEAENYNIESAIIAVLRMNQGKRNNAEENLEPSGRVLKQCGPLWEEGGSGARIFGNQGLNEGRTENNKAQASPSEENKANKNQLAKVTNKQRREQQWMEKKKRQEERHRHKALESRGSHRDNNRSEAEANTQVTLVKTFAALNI
Summary of the method: as §1

[6] = target: T2, UniProt Q8TE49
T2 sequence (whole entry): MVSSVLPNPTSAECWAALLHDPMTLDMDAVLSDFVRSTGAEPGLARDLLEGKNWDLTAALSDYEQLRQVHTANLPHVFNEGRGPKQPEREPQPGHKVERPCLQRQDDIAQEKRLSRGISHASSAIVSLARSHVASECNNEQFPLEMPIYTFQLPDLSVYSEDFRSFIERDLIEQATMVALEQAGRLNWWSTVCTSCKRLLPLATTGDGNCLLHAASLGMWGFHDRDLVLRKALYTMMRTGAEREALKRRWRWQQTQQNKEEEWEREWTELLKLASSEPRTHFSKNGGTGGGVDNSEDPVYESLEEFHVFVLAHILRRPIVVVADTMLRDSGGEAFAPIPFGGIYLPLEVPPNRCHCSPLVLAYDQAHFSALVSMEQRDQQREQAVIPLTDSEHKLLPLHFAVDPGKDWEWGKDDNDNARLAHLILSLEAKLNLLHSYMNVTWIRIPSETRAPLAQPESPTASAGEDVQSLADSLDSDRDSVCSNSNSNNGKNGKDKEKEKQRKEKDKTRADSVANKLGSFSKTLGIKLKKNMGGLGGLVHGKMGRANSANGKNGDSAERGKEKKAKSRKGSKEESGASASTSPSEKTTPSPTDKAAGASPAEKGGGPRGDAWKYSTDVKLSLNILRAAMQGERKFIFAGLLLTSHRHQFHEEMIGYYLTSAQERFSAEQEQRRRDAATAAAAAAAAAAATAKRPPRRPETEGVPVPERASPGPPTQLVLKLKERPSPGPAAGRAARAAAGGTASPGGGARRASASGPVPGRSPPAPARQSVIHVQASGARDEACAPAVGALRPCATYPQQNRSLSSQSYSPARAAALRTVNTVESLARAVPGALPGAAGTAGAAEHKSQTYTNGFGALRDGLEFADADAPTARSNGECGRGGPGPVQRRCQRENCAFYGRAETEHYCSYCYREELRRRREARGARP
Summary of the method: as §1

[7] = target: T3, UniProt Q9P2H5
T3 sequence (whole entry): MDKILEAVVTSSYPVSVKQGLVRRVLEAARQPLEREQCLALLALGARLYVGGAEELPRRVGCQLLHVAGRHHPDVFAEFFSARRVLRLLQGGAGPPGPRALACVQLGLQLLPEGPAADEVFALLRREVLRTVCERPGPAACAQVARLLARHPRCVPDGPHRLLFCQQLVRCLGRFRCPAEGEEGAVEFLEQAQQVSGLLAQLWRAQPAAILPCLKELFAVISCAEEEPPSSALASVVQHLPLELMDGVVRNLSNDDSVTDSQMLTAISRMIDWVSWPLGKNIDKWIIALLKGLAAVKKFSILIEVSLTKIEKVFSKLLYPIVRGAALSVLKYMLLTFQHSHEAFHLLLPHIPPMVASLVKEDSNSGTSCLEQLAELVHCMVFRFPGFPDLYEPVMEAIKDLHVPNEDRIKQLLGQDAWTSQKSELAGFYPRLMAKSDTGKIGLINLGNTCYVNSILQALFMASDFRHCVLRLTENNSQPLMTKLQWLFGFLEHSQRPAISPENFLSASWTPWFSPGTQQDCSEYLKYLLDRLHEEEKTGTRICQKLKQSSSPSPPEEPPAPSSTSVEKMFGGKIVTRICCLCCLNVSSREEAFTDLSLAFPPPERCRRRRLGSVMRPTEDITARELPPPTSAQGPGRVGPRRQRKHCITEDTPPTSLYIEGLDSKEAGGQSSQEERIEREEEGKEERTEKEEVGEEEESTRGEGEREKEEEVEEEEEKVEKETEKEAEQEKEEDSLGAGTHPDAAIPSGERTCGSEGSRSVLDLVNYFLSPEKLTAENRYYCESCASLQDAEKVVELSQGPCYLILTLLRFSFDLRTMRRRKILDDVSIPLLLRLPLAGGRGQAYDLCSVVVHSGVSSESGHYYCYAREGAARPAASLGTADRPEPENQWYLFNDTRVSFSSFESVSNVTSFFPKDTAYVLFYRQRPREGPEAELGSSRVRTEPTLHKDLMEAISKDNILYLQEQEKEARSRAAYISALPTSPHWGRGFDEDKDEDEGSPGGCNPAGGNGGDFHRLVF
Summary of the method: as §1

[8] = target: T4, UniProt Q9UGI0
T4 sequence (whole entry): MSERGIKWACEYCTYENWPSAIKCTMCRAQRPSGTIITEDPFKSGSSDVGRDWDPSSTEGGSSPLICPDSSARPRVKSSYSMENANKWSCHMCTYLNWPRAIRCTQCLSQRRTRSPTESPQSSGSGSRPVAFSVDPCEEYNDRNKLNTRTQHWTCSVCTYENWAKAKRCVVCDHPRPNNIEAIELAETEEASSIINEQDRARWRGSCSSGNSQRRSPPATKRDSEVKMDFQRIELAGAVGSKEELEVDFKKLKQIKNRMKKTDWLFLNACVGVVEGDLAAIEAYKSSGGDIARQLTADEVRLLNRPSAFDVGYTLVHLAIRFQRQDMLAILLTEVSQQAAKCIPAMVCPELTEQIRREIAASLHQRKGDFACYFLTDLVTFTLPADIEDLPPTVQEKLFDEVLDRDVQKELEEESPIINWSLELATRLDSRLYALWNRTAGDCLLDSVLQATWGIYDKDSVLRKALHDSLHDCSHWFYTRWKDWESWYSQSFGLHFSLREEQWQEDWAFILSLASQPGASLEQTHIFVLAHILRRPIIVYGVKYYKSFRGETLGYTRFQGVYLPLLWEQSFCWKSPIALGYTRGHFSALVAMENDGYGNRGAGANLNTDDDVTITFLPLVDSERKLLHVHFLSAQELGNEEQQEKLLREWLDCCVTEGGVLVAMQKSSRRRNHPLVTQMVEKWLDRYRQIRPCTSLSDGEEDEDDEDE
Summary of the method: as §1

[9] = target: T5, YOD1 (UniProt Q5VVQ6)
T5 sequence (whole entry): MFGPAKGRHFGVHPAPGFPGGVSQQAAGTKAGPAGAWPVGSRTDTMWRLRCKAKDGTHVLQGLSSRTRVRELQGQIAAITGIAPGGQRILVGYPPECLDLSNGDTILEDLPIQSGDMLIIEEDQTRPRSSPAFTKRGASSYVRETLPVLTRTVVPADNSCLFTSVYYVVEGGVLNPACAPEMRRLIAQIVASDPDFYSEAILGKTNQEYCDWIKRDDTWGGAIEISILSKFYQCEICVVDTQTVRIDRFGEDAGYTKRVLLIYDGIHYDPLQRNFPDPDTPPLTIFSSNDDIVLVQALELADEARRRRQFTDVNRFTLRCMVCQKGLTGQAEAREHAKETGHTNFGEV
Summary of the method: as §1

Chain of UniProt P51784 (P51784 whole entry): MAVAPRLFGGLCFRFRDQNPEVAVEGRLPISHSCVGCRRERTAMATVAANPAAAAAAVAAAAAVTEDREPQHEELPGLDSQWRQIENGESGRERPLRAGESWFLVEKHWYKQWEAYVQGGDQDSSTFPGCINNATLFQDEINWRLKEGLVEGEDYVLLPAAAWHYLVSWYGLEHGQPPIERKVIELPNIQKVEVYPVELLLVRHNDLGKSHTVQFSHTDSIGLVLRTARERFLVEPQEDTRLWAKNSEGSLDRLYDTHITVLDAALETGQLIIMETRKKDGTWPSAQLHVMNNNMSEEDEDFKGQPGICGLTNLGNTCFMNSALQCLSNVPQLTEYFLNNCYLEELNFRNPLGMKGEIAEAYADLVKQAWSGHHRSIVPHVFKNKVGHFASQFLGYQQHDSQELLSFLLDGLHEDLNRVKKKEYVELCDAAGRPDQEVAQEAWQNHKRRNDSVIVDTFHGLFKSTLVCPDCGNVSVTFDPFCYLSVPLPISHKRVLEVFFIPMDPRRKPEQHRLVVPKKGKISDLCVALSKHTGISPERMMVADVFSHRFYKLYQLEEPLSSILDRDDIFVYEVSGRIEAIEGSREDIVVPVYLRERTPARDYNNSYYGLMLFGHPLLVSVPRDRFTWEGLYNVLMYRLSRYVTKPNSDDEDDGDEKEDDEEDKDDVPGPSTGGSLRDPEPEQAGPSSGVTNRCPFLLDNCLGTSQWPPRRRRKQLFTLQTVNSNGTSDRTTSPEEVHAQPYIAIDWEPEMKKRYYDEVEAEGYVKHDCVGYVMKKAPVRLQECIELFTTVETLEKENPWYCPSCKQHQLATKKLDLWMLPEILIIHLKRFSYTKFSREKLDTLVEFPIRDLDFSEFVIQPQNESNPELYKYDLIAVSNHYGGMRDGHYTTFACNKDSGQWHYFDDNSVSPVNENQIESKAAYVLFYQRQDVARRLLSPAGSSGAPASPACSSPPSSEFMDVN
Chain of USP9X (Q93008 whole entry, the tested form may be a part): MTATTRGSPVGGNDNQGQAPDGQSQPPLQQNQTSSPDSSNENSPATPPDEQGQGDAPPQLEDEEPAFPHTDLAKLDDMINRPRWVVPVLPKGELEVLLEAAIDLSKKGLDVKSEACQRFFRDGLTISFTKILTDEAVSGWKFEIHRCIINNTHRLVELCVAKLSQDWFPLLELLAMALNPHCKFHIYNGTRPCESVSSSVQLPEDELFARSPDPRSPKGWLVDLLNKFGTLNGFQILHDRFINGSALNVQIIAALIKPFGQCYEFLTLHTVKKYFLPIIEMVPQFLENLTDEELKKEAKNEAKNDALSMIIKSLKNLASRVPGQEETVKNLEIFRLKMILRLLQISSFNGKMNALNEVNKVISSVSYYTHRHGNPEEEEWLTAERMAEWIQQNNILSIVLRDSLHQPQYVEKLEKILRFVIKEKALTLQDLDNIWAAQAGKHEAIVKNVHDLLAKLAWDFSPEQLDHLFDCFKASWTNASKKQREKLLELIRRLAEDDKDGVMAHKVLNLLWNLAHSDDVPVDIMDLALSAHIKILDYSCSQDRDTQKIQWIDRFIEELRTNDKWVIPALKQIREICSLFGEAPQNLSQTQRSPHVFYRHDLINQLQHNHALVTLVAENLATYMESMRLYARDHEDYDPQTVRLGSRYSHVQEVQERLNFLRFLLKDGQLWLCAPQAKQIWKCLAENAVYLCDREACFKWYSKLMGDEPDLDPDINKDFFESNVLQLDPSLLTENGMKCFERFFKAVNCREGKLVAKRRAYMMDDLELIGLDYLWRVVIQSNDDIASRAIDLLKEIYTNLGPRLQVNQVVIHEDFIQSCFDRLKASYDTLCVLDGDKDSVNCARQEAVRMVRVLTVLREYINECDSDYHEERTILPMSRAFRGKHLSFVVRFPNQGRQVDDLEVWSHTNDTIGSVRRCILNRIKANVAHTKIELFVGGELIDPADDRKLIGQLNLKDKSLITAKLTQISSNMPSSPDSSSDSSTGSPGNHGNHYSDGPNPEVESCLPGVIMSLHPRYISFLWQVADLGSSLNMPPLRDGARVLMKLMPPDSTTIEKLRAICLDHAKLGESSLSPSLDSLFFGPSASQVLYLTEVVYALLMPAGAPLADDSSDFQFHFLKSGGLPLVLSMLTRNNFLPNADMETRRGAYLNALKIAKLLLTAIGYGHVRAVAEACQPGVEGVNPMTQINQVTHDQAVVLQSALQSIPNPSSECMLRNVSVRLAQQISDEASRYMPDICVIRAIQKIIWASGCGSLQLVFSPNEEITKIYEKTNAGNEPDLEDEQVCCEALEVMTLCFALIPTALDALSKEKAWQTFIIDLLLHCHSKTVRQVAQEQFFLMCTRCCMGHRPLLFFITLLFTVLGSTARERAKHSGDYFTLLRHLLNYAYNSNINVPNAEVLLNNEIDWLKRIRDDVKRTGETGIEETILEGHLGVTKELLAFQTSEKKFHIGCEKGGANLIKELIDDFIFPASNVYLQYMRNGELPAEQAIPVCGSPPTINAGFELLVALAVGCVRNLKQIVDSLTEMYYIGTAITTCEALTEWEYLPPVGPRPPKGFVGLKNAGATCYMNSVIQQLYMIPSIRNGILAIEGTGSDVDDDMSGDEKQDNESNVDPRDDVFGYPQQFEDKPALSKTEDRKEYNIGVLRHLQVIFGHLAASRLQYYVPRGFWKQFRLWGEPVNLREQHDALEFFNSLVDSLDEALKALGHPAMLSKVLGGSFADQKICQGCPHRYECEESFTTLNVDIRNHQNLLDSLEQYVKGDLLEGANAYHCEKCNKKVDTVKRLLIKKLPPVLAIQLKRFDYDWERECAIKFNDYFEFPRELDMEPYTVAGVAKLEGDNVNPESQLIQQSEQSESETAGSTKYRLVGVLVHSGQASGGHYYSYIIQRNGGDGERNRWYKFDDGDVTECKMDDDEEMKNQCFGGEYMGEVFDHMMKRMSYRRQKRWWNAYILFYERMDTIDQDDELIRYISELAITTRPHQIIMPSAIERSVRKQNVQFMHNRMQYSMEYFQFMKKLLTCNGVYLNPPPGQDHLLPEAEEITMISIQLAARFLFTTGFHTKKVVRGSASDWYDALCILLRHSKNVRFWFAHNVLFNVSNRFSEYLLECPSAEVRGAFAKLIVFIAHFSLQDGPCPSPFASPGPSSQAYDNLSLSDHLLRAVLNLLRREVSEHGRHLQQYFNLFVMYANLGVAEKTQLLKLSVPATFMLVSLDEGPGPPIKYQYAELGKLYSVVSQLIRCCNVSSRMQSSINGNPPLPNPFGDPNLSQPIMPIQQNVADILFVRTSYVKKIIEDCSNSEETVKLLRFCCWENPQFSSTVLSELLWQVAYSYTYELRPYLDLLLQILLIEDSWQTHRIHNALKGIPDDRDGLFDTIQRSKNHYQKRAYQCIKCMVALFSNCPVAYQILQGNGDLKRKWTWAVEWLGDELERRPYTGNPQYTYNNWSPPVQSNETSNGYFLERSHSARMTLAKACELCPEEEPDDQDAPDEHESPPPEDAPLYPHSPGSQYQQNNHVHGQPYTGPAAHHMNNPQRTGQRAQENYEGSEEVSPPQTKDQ
Chain of UniProt O00487 (O00487 whole entry): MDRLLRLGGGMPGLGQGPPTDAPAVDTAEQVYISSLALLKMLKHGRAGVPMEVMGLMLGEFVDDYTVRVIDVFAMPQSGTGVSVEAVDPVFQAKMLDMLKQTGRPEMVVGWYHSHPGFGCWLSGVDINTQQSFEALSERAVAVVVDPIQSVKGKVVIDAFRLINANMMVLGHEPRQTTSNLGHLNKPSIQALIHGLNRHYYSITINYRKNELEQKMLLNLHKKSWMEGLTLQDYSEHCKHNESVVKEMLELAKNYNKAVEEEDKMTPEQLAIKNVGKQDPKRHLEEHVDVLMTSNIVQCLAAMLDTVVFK

Structure (SMILES): CNC(=O)Cn1cc(NC(=O)CCl)cn1
- log2 ratio of Biotin-Ahx-Ub-VS probe labelling [1]: -0.287
- log2 ratio of Biotin-Ahx-Ub-VS probe labelling [2]: -0.0928
- log2 ratio of Biotin-Ahx-Ub-VS probe labelling [3]: -0.146
- log2 ratio of Biotin-Ahx-Ub-VS probe labelling [4]: -0.115
- log2 ratio of Biotin-Ahx-Ub-VS probe labelling [5]: -0.427
- log2 ratio of Biotin-Ahx-Ub-VS probe labelling [6]: -0.553
- log2 ratio of Biotin-Ahx-Ub-VS probe labelling [7]: -0.256
- log2 ratio of Biotin-Ahx-Ub-VS probe labelling [8]: -1.09 (active)
- log2 ratio of Biotin-Ahx-Ub-VS probe labelling [9]: -0.252
